Active and inactive are the calls of the source. Rule as the data show it: active = IC50 below about 9 µM; inactive = the rest.
The compounds below were run on Ba/F3 Cytotoxicity (assay: JAK2V617F project follow-up: kinase, reporter, cytotoxicity – HEL and Ba/F3 cells, late-stage follow-up (AID 2165)). Details: JAK2V617F panel: kinase, IRF1 reporter.

Q: Which IC50 does the source give for COCCOc1cc2nc[nH]c(=O)c2cc1OCCOC here?
A: The IC50 was > 40 µM (inactive).

Q: How did the IC50 turn out when Clc1cccc(Nc2ncnc3ccccc23)c1 was run?
A: The IC50 was > 40 µM (inactive).

Q: COc1cc2ncnc(NC(C)C)c2cc1OC was tested. Which IC50 did it give?
A: The IC50 was > 40 µM (inactive).

Q: How did the IC50 turn out when Cc1nnc(NC(=O)COc2ccccc2)s1 was run?
A: Its IC50 is > 40 µM (inactive).

Q: How did the IC50 turn out when COc1cc2ncnc(Nc3cccc(Br)c3)c2cc1OC was run?
A: Its IC50 is > 40 µM (inactive).

Q: With COc1cc2ncnc(Nc3cccc(Cl)c3)c2cc1OC as the compound, how does the IC50 read?
A: The IC50 was > 40 µM (inactive).

Q: How did the IC50 turn out when Cc1cccc(OCC(=O)Nc2ccccc2F)c1 was run?
A: The IC50 was > 40 µM (inactive).

Q: How did the IC50 turn out when COc1ccccc1/C=C/C(=O)c1c2c(c(C)[nH]c1=O)CCCC2 was run?
A: The IC50 was 1.06 µM (active).

Q: For O=C(C=Cc1ccccc1F)c1c(-c2ccccc2)c2ccccc2[nH]c1=O, which IC50 is on record?
A: Its IC50 is 0.37 µM (active).

Q: For Cc1ccc(O)c(NC(=O)COc2ccc(C)c(C)c2)c1, which IC50 is on record?
A: Its IC50 is 5.02 µM (active).

Q: For COc1cc(/C=C(\C#N)C(N)=O)cc(CSc2nc3ccccc3s2)c1O, which IC50 is on record?
A: Its IC50 is 7.61 µM (active).

Q: With Cc1cccc(OCC(=O)Nc2cccc(O)c2)c1 as the compound, how does the IC50 read?
A: Its IC50 is > 40 µM (inactive).

Q: COc1ccc(OCC(=O)Nc2cc(C)ccc2O)cc1 was tested. Which IC50 did it give?
A: Its IC50 is 2.01 µM (active).

Q: For COc1cc(C=C(C#N)C(N)=O)cc(CSc2ccccc2)c1O, which IC50 is on record?
A: The IC50 was > 40 µM (inactive).

Q: How did the IC50 turn out when Cc1cccc(OCC(=O)Nc2cc(C)c(C)cc2O)c1 was run?
A: Its IC50 is > 40 µM (inactive).

Q: For O=C(NCCc1cccnc1)C1CCC(=O)N(CCc2cccc(F)c2)C1 (configuration not stated), which IC50 is on record?
A: The IC50 was > 40 µM (inactive).

Q: Which IC50 does the source give for c1ccc(Nc2ncnc3ccccc23)cc1 here?
A: Its IC50 is > 40 µM (inactive).

Q: With Cc1[nH]c(=O)c(C(=O)C=Cc2ccccc2Cl)c2c1CCCC2 as the compound, how does the IC50 read?
A: The IC50 was 0.16 µM (active).

Q: Cc1ccc(O)c(NC(=O)COc2ccccc2C)c1 was tested. Which IC50 did it give?
A: Its IC50 is 3.84 µM (active).

Q: For COc1ccccc1OCC(=O)Nc1cc(C)ccc1O, which IC50 is on record?
A: The IC50 was 0.018 µM (active).

Q: How did the IC50 turn out when Cc1ccc(O)c(NC(=O)COc2cccc(C)c2C)c1 was run?
A: The IC50 was > 40 µM (inactive).

Q: How did the IC50 turn out when Cc1[nH]c(=O)c(C(=O)C=Cc2ccc(Br)cc2)c2c1CCCC2 was run?
A: The IC50 was 2.57 µM (active).

Q: For COc1cc2ncnc(Nc3ccccc3)c2cc1OC, which IC50 is on record?
A: The IC50 was > 40 µM (inactive).

Q: With COc1cc2ncc(-c3ccccc3)nc2cc1OC as the compound, how does the IC50 read?
A: The IC50 was > 40 µM (inactive).

Q: Cc1ccc(C=CC(=O)c2c3c(c(C)[nH]c2=O)CCCC3)cc1 was tested. Which IC50 did it give?
A: Its IC50 is 3.34 µM (active).

Q: Which IC50 does the source give for COc1cc2ncnc(Sc3ccc(Cl)cc3)c2cc1OC here?
A: Its IC50 is > 40 µM (inactive).

Q: Cc1cccc(OCC(=O)Nc2cccc(C)c2C)c1 was tested. Which IC50 did it give?
A: The IC50 was > 40 µM (inactive).

Q: How did the IC50 turn out when Cc1cccc(OCC(=O)Nc2ccc(O)cc2)c1 was run?
A: Its IC50 is 6.62 µM (active).

Q: Cc1ccc(O)c(NC(=O)COc2ccc(Cl)cc2)c1 was tested. Which IC50 did it give?
A: Its IC50 is 1.39 µM (active).

Q: COc1ccc(C)cc1NC(=O)Nc1ccc(Br)cn1 was tested. Which IC50 did it give?
A: Its IC50 is > 40 µM (inactive).

Q: For Cc1[nH]c(=O)c(C(=O)C=Cc2cccc(Br)c2)c2c1CCCC2, which IC50 is on record?
A: The IC50 was 0.67 µM (active).

Q: COc1cc2ncnc(Nc3ccc(OC(F)(F)F)cc3)c2cc1OC was tested. Which IC50 did it give?
A: Its IC50 is > 40 µM (inactive).

Q: For Cc1ccc(O)c(NC(=O)COc2cccc3ccccc23)c1, which IC50 is on record?
A: Its IC50 is 1.95 µM (active).

Q: Which IC50 does the source give for COc1ccc(C=CC(=O)c2c3c(c(C)[nH]c2=O)CCCC3)cc1 here?
A: Its IC50 is 4.38 µM (active).

Q: COc1cc2ncnc(Sc3ccc(C)cc3)c2cc1OC was tested. Which IC50 did it give?
A: Its IC50 is 3.68 µM (active).

Q: Which IC50 does the source give for COc1cc2ncnc(Nc3ccc(O)c(Br)c3)c2cc1OC here?
A: The IC50 was 3.64 µM (active).

Q: With CCC(C)c1ccc(OCC(=O)Nc2cc(C)ccc2O)cc1 (configuration not stated) as the compound, how does the IC50 read?
A: Its IC50 is 6.47 µM (active).

From PubChem BioAssay AID2165 (The Scripps Research Institute Molecular Screening Center, 2009)
